The results in this text go back to PubChem BioAssay AID489018 (Southern Research Specialized Biocontainment Screening …, 2010).

Molecules are shown by their SMILES. Among all 2,300 compounds or so, about 350 (15%) were called active. No rule for the calls is given here. Not all results are given here. Results with a measured potency or affinity are listed apart.

The assay in a line: HepG2 cell cytotoxicity, dose response, cytotoxicity control for non-replicating M. tuberculosis project (AID 489018).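 Also: HepG2 human liver cells.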 The following applies: series mostly up to 20 µM.
Turning to `COc1n[nH]c(C(=O)Nc2cc(F)ccc2C)c1[N+](=O)[O-]`, the compound was called inactive.

Take `Cc1cccc(NC(=O)c2ccc([N+](=O)[O-])o2)c1C`: the compound was called inactive.

Take `Cc1cc(C(=O)N/N=C/c2ccc([N+](=O)[O-])o2)c(C)o1`: the outcome was inactive.

For `COc1ccc(C(=O)NCC(=O)N/N=C/c2ccc([N+](=O)[O-])o2)cc1OC`, the result was inactive.

`O=[N+]([O-])c1ccc(/C=N/NS(=O)(=O)c2ccc(Cl)cc2)o1`: the outcome was inactive.

Turning to `Nc1nonc1C(=O)N/N=C/c1ccc([N+](=O)[O-])o1`, the compound was called inactive.

For the compound `Cc1ccccc1NC(=O)c1ccc([N+](=O)[O-])o1`, the compound was called inactive.

As for `Cc1cc(C)cc(OCC(=O)N/N=C/c2ccc([N+](=O)[O-])o2)c1`, the compound was called inactive.

On to `O=C(Nc1ccccc1)c1cc2ccccc2o1`, for which the call was inactive.

`CN1C(c2ccccc2)CC(=NO)CC1c1ccccc1` (stereo unspecified): the outcome was inactive.

Turning to `COc1ccccc1NC(=O)c1cnc(SC)nc1`, the result was inactive.

Regarding `O=C(CC(=O)c1cc(Cl)ccc1O)c1ccccc1`, the result was inactive.

With `COc1ccc(-c2noc(-c3cc4ccccc4oc3=O)n2)cc1`, the compound was classed as inactive.

Regarding `O=C(N/N=C/c1ccc(Br)s1)c1ccccc1[N+](=O)[O-]`, the outcome was inactive.

Regarding `CCc1nnc(N/N=C/c2ccc(-c3ccc([N+](=O)[O-])cc3)o2)n1N`, the result was inactive.

For `O=C(N/N=C/c1ccc([N+](=O)[O-])o1)c1sc2ccccc2c1Cl`, the result was inactive.

In the case of `Cc1ccc(OCC(=O)N/N=C/c2ccc([N+](=O)[O-])o2)cc1`, the compound was classed as inactive.

For the compound `CCCCCCCC(=O)N/N=C/c1ccc([N+](=O)[O-])o1`, the compound was called inactive.

For `Cc1nonc1C(=O)N/N=C/c1ccc([N+](=O)[O-])o1`, the call was inactive.

For the compound `O=C(N/N=C\c1ccc([N+](=O)[O-])o1)C1COc2ccccc2O1` (stereo unspecified), the result was inactive.

With `O=C(N/N=C\c1ccc([N+](=O)[O-])o1)c1cncc(Br)c1`, the call was inactive.

Consider `COc1ccccc1OCC(=O)N/N=C/C=C/c1ccc([N+](=O)[O-])o1`, for which the outcome was inactive.

`Brc1c(-c2ccc3c(c2)OCO3)nc2ncccn12`: the outcome was inactive.

As to `O=C(Nc1ccc(N2CCN(C(=O)c3ccco3)CC2)c(Cl)c1)c1cccs1`, the compound was called inactive.

Take `COC(=O)c1ccccc1Sc1ncnc2onc(C)c12`: the outcome was inactive.

With `Cc1c(Cl)cccc1-c1ccc(CNCc2ccccn2)o1`, the call was inactive.

`N#Cc1nc(-c2ccc(OCc3ccccc3)cc2)oc1NCCCn1ccnc1`: the outcome was inactive.

Consider `CCOC(=O)C(C)Oc1cc(Cl)c(C=O)cc1OC` (stereo unspecified), for which the call was inactive.

With `N/N=C(/Cc1nc2ccccc2[nH]1)c1ccc([N+](=O)[O-])cc1`, the compound was classed as inactive.

On to `O=C(Nc1cc(C(F)(F)F)ccc1-n1cncn1)c1ccc([N+](=O)[O-])o1`, for which the compound was called inactive.

For the compound `COc1ccccc1-c1nnc(Sc2nc([N+](=O)[O-])nn2C)o1`, the outcome was inactive.
